How the values were obtained:
Assay in all cases: DAPPL (digital affinity profiling via proximity ligation, sequencing); 10 mM Tris-HCl pH 7.5, 50 mM NaCl, 1 mM DTT, 4% glycerol, room temperature, 30 min; GST-TFs on glutathione beads, 16-mer random dsDNA library, 0.1% formaldehyde crosslink after washing; high values mean tight binding
Details in all cases: protein: recombinant; tags: N-terminal GST; dsDNA, one strand shown
[1] = biological target: T1, FLI1 (Homo sapiens, UniProt Q01543 1-452)
T1 sequence: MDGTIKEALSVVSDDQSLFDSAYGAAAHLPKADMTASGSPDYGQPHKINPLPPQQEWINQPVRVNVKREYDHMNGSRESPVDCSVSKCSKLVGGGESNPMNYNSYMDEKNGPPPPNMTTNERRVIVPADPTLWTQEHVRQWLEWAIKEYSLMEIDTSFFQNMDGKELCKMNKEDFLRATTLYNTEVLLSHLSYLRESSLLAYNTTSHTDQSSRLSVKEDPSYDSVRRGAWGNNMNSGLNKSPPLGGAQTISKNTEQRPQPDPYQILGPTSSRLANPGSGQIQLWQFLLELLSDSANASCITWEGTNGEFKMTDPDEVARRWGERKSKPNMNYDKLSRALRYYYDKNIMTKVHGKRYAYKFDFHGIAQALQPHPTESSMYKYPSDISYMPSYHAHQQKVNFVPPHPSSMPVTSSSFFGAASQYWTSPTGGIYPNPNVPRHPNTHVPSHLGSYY
Method in brief: (§1)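 Human transcription factors were made in yeast as GST fusions, captured on glutathione beads and barcoded with DNA. With a tag-only sample included, the pool was incubated with 200 nmole of a random double-stranded 16-mer DNA library in Tris/NaCl/DTT/glycerol buffer at room temperature for 30 min, then crosslinked with 0.1% formaldehyde after washing, ligated by proximity, amplified and sequenced. For binding signal, each hexamer's read frequency for a factor is divided by its frequency for the tag-only sample.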

[2] = biological target: T2, ELK1 (Homo sapiens, UniProt P19419 1-428)
T2 sequence: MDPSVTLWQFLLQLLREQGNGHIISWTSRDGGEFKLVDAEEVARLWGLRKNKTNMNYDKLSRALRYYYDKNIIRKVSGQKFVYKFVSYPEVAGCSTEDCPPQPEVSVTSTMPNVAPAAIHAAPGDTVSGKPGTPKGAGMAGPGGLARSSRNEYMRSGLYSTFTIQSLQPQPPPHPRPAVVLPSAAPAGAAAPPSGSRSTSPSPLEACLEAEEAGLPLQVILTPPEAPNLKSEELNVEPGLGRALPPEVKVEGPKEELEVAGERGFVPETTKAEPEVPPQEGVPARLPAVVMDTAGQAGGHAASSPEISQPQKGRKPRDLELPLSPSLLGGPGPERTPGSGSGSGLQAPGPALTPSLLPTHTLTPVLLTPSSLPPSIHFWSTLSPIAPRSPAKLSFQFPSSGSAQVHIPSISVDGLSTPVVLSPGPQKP
Method in brief: as §1

[3] = biological target: T3, GABPA (Homo sapiens, UniProt Q06546 1-454)
T3 sequence: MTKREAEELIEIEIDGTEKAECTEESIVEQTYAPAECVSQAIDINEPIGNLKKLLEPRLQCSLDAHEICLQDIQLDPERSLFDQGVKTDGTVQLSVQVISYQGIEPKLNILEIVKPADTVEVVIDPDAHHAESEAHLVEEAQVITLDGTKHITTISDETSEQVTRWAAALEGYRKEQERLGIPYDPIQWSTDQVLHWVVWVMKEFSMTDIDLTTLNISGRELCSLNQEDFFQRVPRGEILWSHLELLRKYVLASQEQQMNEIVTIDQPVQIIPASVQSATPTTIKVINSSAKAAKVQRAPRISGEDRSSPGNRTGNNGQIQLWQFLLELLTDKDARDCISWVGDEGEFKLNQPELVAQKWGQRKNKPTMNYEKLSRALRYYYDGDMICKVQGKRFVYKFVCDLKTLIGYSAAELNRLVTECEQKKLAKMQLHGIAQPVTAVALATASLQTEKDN
Method in brief: as §1

[4] = biological target: T4, ERG (Homo sapiens, UniProt P11308 1-479)
T4 sequence: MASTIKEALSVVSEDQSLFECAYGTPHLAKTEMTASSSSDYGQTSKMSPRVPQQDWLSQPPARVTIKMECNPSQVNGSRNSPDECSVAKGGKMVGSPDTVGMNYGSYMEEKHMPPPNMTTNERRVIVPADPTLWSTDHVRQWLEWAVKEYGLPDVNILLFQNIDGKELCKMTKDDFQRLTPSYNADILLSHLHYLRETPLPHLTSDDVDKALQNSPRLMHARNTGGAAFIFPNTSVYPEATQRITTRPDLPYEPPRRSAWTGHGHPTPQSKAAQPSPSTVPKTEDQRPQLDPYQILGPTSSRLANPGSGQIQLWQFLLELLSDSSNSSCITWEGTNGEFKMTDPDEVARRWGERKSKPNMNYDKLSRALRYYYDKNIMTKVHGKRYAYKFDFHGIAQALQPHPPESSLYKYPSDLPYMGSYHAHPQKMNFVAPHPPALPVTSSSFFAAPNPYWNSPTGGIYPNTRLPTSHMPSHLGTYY
Method in brief: as §1

[5] = biological target: ELF1 (Homo sapiens, UniProt P32519 1-619)
ELF1, sequence (P32519 whole entry): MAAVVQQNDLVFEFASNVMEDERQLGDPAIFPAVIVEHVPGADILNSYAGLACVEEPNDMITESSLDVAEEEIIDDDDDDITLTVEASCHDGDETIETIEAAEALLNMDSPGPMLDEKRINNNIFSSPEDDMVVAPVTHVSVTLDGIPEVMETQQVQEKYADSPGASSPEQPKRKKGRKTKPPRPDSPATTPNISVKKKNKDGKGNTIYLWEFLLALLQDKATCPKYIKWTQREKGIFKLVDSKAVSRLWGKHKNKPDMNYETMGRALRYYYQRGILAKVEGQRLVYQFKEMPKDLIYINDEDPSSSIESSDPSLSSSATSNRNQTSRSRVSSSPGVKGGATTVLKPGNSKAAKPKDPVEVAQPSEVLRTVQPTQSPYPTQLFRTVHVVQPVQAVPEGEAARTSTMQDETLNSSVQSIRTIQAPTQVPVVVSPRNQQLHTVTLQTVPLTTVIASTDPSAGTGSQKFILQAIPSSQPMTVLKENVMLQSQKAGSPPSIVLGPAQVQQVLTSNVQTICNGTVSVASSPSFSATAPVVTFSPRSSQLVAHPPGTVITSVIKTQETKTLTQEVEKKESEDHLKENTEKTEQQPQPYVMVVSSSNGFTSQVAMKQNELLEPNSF
Method in brief: as §1

[6] = biological target: T5, EHF (Homo sapiens, UniProt Q9NZC4 1-300)
T5 sequence: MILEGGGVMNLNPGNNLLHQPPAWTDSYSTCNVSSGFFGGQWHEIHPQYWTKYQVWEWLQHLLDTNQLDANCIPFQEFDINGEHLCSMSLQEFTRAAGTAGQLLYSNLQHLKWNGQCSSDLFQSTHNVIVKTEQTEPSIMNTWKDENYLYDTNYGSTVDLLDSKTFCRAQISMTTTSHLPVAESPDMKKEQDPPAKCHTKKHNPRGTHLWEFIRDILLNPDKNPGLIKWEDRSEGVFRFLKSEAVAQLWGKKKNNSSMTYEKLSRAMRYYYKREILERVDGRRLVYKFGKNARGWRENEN
Method in brief: as §1

[7] = biological target: SPI1 (Homo sapiens, UniProt P17947 1-270)
Method in brief: as §1

[8] = biological target: SPIB (Homo sapiens, UniProt Q01892 1-262)
SPIB, sequence (Q01892 whole entry): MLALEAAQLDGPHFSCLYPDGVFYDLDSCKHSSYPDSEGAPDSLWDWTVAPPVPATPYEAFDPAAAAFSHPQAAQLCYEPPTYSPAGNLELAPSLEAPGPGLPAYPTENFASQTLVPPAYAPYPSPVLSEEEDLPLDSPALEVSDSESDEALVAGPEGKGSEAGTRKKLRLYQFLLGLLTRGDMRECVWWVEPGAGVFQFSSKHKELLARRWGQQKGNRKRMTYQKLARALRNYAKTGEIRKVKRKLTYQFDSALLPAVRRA
Method in brief: as §1

[9] = biological target: T6, ELK3 (Homo sapiens, UniProt P41970 1-407)
T6 sequence: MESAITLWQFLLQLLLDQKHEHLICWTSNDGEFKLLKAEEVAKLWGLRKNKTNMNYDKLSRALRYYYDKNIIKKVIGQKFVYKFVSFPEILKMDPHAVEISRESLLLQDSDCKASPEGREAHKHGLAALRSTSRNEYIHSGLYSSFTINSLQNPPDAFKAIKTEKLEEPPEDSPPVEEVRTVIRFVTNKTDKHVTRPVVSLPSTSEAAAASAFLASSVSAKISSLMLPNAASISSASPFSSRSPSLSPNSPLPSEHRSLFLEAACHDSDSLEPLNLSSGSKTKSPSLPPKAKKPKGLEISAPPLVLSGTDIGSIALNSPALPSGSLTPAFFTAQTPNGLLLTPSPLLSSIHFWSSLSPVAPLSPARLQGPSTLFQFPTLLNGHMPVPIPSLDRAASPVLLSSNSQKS
Method in brief: as §1

[10] = biological target: T7, FEV (Homo sapiens, UniProt Q99581 1-238)
T7 sequence: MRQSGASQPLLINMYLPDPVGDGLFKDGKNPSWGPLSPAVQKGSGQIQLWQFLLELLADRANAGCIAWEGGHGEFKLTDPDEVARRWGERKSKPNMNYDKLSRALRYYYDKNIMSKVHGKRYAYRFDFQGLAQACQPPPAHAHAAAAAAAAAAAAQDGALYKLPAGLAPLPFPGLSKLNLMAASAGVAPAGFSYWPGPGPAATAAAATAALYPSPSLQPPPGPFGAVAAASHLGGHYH
Method in brief: as §1

[11] = biological target: ETV5 (Homo sapiens, UniProt P41161 1-510)
ETV5, sequence (P41161 whole entry): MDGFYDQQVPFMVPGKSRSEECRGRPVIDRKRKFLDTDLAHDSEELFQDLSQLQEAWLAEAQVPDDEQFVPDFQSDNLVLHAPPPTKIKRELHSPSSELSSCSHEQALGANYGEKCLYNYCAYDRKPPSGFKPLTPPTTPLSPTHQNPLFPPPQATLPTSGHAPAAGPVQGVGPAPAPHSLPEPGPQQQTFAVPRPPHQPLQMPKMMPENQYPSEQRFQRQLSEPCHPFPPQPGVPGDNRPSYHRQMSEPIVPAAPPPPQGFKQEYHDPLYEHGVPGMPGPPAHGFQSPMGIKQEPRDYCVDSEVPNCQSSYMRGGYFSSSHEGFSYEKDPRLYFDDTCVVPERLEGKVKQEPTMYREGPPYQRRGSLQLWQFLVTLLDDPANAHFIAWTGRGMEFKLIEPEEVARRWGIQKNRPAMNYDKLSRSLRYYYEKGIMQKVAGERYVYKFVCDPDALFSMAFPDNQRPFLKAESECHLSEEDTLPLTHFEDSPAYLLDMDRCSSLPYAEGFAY
Method in brief: as §1

[12] = biological target: T8, SPIC (Homo sapiens, UniProt Q8N5J4 1-248)
T8 sequence: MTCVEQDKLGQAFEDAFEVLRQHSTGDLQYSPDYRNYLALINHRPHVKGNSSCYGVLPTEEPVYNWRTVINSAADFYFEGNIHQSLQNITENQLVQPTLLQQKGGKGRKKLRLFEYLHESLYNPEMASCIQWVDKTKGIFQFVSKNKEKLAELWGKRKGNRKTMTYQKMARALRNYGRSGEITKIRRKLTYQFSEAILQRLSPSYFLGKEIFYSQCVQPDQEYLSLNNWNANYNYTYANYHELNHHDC
Method in brief: as §1

[13] = biological target: ELF4 (Homo sapiens, UniProt Q99607 1-663)
ELF4, sequence (Q99607 whole entry): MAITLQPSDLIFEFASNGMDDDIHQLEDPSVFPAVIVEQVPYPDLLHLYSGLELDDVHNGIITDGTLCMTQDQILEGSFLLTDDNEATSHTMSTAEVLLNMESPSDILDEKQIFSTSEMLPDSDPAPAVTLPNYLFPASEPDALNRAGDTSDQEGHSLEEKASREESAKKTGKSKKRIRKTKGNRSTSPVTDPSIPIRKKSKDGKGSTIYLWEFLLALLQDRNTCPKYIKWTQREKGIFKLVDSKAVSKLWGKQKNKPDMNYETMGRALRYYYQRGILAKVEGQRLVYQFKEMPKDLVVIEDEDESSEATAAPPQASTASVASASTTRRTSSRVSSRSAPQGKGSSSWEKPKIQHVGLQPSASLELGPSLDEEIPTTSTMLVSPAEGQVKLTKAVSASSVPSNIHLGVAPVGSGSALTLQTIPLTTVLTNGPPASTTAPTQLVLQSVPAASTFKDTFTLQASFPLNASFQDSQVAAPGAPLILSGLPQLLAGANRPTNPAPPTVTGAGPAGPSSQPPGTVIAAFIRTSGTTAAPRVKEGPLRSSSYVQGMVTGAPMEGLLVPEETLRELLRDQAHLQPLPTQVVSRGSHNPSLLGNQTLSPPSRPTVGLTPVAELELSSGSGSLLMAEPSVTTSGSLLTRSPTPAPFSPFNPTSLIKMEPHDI
Method in brief: as §1

[14] = biological target: T9, ELK4 (Homo sapiens, UniProt P28324-2 1-405)
T9 sequence: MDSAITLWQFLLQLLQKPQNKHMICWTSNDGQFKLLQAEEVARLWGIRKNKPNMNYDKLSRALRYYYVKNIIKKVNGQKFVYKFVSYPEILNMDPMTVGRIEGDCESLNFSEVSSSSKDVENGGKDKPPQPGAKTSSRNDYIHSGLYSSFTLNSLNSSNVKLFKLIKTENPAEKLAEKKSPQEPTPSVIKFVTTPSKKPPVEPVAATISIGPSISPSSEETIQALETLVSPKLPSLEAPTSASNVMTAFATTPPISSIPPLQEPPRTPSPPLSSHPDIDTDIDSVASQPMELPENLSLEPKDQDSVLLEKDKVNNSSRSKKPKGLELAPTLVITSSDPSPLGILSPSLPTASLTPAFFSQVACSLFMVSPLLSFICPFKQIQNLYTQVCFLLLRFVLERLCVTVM
Method in brief: as §1

[15] = biological target: T10, ETV2 (Homo sapiens, UniProt O00321 1-342)
T10 sequence: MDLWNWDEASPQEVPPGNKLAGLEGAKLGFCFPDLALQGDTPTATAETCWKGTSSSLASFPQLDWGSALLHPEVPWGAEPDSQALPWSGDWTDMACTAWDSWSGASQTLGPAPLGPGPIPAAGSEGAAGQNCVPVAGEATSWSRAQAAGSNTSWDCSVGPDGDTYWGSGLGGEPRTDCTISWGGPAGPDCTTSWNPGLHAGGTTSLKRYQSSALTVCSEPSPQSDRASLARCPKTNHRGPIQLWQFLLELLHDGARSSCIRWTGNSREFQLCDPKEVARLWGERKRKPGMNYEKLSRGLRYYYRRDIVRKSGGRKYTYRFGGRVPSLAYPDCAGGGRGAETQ
Method in brief: as §1

[16] = biological target: T11, ELF3 (Homo sapiens, UniProt P78545 1-371)
T11 sequence: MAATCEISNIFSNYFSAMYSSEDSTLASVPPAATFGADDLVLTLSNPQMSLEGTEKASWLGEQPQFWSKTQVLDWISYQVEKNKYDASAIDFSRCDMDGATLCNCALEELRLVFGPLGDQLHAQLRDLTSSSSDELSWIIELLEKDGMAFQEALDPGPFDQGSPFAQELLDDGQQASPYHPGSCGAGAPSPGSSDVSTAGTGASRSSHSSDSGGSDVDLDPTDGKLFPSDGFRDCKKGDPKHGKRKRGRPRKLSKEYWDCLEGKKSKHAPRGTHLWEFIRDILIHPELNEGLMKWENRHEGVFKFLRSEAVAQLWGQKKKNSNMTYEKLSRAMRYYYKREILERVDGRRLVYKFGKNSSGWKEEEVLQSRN
Method in brief: as §1

[17] = biological target: CRX (Homo sapiens, UniProt O43186 1-299)
CRX, sequence (O43186 whole entry): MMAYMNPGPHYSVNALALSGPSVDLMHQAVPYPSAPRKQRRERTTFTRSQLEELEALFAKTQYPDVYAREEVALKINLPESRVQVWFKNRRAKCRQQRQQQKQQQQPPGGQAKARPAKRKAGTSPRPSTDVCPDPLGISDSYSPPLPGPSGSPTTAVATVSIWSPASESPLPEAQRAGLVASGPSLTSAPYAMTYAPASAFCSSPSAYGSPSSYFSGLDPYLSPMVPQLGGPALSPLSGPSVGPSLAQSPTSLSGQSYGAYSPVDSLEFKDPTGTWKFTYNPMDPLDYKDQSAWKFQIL
Method in brief: as §1

[18] = biological target: ETV1 (Homo sapiens, UniProt P50549 1-477)
ETV1, sequence (P50549 whole entry): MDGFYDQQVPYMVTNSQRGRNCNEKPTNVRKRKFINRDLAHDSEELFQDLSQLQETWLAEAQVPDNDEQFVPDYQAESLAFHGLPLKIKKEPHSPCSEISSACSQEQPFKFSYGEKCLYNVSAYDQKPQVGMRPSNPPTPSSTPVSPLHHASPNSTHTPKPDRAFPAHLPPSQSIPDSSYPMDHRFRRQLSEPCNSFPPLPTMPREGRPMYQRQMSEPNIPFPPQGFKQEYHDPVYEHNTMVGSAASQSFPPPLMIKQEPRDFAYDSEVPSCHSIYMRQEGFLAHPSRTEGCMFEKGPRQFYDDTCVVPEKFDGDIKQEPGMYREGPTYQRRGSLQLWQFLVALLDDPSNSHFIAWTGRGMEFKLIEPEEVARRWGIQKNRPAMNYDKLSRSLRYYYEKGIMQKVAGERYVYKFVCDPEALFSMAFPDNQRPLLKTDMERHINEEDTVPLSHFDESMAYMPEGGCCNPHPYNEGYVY
Method in brief: as §1

TGTATA
binding signal [1]: 1.08 fold enrichment (6-mer frequency, TF over GST control)
binding signal [2]: 1.11 fold enrichment (6-mer frequency, TF over GST control)
binding signal [3]: 1.02 fold enrichment (6-mer frequency, TF over GST control)
binding signal [4]: 1.03 fold enrichment (6-mer frequency, TF over GST control)
binding signal [5]: 1.04 fold enrichment (6-mer frequency, TF over GST control)
binding signal [6]: 1.18 fold enrichment (6-mer frequency, TF over GST control)
binding signal [7]: 1.03 fold enrichment (6-mer frequency, TF over GST control)
binding signal [8]: 1.19 fold enrichment (6-mer frequency, TF over GST control)
binding signal [9]: 1.15 fold enrichment (6-mer frequency, TF over GST control)
binding signal [10]: 1.02 fold enrichment (6-mer frequency, TF over GST control)
binding signal [11]: 1.15 fold enrichment (6-mer frequency, TF over GST control)
binding signal [12]: 1.07 fold enrichment (6-mer frequency, TF over GST control)
binding signal [13]: 1.06 fold enrichment (6-mer frequency, TF over GST control)
binding signal [14]: 1.22 fold enrichment (6-mer frequency, TF over GST control)
binding signal [15]: 1.04 fold enrichment (6-mer frequency, TF over GST control)
binding signal [16]: 1.02 fold enrichment (6-mer frequency, TF over GST control)
binding signal [17]: 1.03 fold enrichment (6-mer frequency, TF over GST control)
binding signal [18]: 1.16 fold enrichment (6-mer frequency, TF over GST control)

CGGTTT
binding signal [1]: 1.26 fold enrichment (6-mer frequency, TF over GST control)
binding signal [2]: 1.18 fold enrichment (6-mer frequency, TF over GST control)
binding signal [3]: 1.25 fold enrichment (6-mer frequency, TF over GST control)
binding signal [4]: 1.33 fold enrichment (6-mer frequency, TF over GST control)
binding signal [5]: 1.26 fold enrichment (6-mer frequency, TF over GST control)
binding signal [6]: 1.27 fold enrichment (6-mer frequency, TF over GST control)
binding signal [7]: 1.44 fold enrichment (6-mer frequency, TF over GST control)
binding signal [8]: 1.23 fold enrichment (6-mer frequency, TF over GST control)
binding signal [9]: 1.25 fold enrichment (6-mer frequency, TF over GST control)
binding signal [10]: 1.44 fold enrichment (6-mer frequency, TF over GST control)
binding signal [11]: 1.21 fold enrichment (6-mer frequency, TF over GST control)
binding signal [12]: 1.23 fold enrichment (6-mer frequency, TF over GST control)
binding signal [13]: 1.21 fold enrichment (6-mer frequency, TF over GST control)
binding signal [14]: 1.23 fold enrichment (6-mer frequency, TF over GST control)
binding signal [15]: 1.11 fold enrichment (6-mer frequency, TF over GST control)
binding signal [16]: 1.24 fold enrichment (6-mer frequency, TF over GST control)
binding signal [17]: 1.05 fold enrichment (6-mer frequency, TF over GST control)
binding signal [18]: 1.32 fold enrichment (6-mer frequency, TF over GST control)

Reference: PMC7862700, “An all-to-all approach to the identification of sequence-specific readers for epigenetic DNA modifications on cytosine”
